Source: PubChem BioAssay (NCI)
Values joined by “and” are separate entries in the source; they are usually repeats but may differ in a detail not shown here. Identical values can stand only once. The panel holds about 79,000 compounds, 15% with a hit somewhere; the sample as a whole holds those more often. Cut-off read from the data, not from the text of the source: active = growth inhibition above about 70%; inactive = the rest.

Assays:
[1] = NCI Yeast Anticancer Drug Screen. Data for the rad50 strain (AID 155);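 note: 0% = growth of vehicle-only cultures of the same strain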; conditions: S. cerevisiae rad50 strain growth inhibition, hits give high values; at 50.0 µM unless noted
Method in brief: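 Compounds were tested on a yeast strain with an engineered DNA damage repair alteration; the reported value is growth inhibition normalised to vehicle treatment.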

[2] = NCI Yeast Anticancer Drug Screen. Data for the mec2-1 strain (AID 157); conditions: S. cerevisiae mec2-1 strain, hits give high values; at 50.0 µM unless noted
Method in brief: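 Cells of the genetically defined mec2-1 yeast strain are incubated with test compound. Inhibition of growth is calculated against vehicle-treated controls.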

[3] = NCI Yeast Anticancer Drug Screen. Data for the sgs1 mgt1 strain (AID 161);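 note: 0% = growth of cultures given vehicle only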; conditions: S. cerevisiae sgs1 mgt1 strain, hits give high values; at 50.0 µM unless noted
Method in brief: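 Mutant yeast exposed to compound; growth scored against vehicle-only wells.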

[4] = NCI Yeast Anticancer Drug Screen. Data for the cln2 rad14 strain (AID 165);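 note: 0% = growth equal to vehicle treated cultures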; conditions: S. cerevisiae cln2 rad14 strain, hits give high values; at 50.0 µM unless noted
Method in brief: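 The screen exposed genetically defined yeast (cln2 rad14) to test compounds and scored growth inhibition relative to vehicle-treated controls.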

[5] = NCI Yeast Anticancer Drug Screen. Data for the bub3 strain (AID 167); conditions: S. cerevisiae bub3 mutant strain, hits give high values; at 50.0 µM unless noted
Method in brief: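 Growth of a checkpoint-deficient yeast mutant is measured after compound exposure. Values represent inhibition relative to vehicle.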

[6] = NCI Yeast Anticancer Drug Screen. Data for the mlh1 rad18 strain (AID 175); conditions: S. cerevisiae mlh1 rad18 strain growth inhibition, hits give high values; at 50.0 µM unless noted
Method in brief: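 Compound-treated yeast growth, normalised to vehicle controls. Strain bears defined DNA repair mutations.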

Measured: growth inhibition

CCCC(=O)N(CCC(C)C)c1ccccc1
inactive: [1] -12.6% | [2] 6.3% | [3] 2.45% | [4] 9.9% | [5] -9.25% | [6] -7.8%

COc1c2c(cc3c1C(CCCc1ccccc1)N(C)CC3)OCO2 (stereo not given)
inactive: [1] 22.4% | [2] 7.6% | [3] 30.7% | [4] 11.5% | [5] 9.75% | [6] 28.6%

Nc1ncnc2c1ncn2C1OC(C(O)CO)C(O)C1O (stereo not given)
inactive: [1] -0.65% and -17.4% | [2] -1.4% and -71.8% | [3] -4.2% and -6.85% | [4] -81.3% and 10.2% | [5] 1.15% and 16.4% | [6] -16.1% and -31.6%

CCN(CC)C(=O)c1cc(OC)c(C(=O)N(CC)CC)cc1OC
inactive: [1] -21.9% | [2] -0.35% | [3] 4.15% | [4] -15.2% | [5] -9.4% | [6] -8.2%

CC(O)C(C(=O)O)N(CC1(O)OCC(O)C(O)C1O)N=O (stereo not given)
inactive: [1] -4.5% | [2] -13.9% | [3] 11.3% | [4] 1.2% | [5] -2.65% | [6] -7.45%

O=C(/C=C\c1ccc(Cl)c(Cl)c1)c1ccc(Cl)cc1Cl
inactive: [1] 36.1% | [2] 9.35% | [3] -4.6% | [4] 1.65% | [5] 22.1% | [6] 0.7%

Nc1nc(CC2(O)CCCCC2)cc(-c2ccccc2)n1
inactive: [1] 49% | [2] 29.6% | [3] 21.1% | [4] 55.2% | [5] 45.5% | [6] 44.8%

COc1cccc(C2SC(N)=Nc3c2c(C)nn3C(=O)c2ccccc2O)c1 (stereo not given)
inactive: [1] 19.7% | [2] 9.25% | [3] 33.1% | [4] 17.6% | [5] 38% | [6] 24.9%

CCN(CC)CCC(=O)c1ccc(Cl)cc1
inactive: [1] 19.6% | [2] 21.4% | [3] 14.1% | [4] 10.3% | [5] 1.05% | [6] 17.4%

O=C(O)CCC(=O)c1ccc(F)cc1
inactive: [1] -20.6% | [2] -13.7% | [3] -13.6% | [4] -0.95% | [5] -22.6% | [6] -7.65%

CC(=O)Oc1ccc(N2CC=C(c3ccccc3)CC2)cc1
inactive: [1] -6.7% | [2] -13.5% | [3] -9.75% | [4] -8.35% | [5] -9.45% | [6] -4.45%

Cc1nc(CO)c(-c2ccc([N+](=O)[O-])cc2)o1
inactive: [1] 0.4% | [2] -4% | [3] -8.75% | [4] -20.4% | [5] -13.1% | [6] -1.5%

O=c1c2ccc(Cl)cc2nc2nc(-c3ccccc3)c3cc(Cl)ccc3n12
inactive: [1] 57.6% | [2] 31.2% | [3] 37.4% | [4] 22.9% | [5] 6.3% | [6] 46.5%

O=C1/C(=C/c2ccccc2)CCC2CCCCC12 (stereo not given)
inactive: [1] 22.1% | [2] -0.95% | [3] -0.8% | [4] -24.9% | [5] -20.1% | [6] 14.4%

O=C(OCC1OCOC2C(COC(=O)c3ccccc3)OCOC12)c1ccccc1 (stereo not given)
inactive: [1] 9.05% | [2] 4.35% | [3] 8.05% | [4] 4.8% | [5] 13.7% | [6] 15.7%

CCO[C@@H]1OC(=O)[C@H]2C(c3ccccc3Cl)=NO[C@@H]12
inactive: [1] -33.1% | [2] -30.9% | [3] -13.2% | [4] -6.65% | [5] 14.2% | [6] 0.35%

COC1=CC2CC(C#N)C2(OC)C=C1 (stereo not given)
inactive: [1] -10.8% | [2] 5.75% | [3] -4.7% | [4] -18.2% | [5] -17.4% | [6] 1.8%

COc1cccc(OC)c1NC(=O)C(=O)Nn1c(NNC(=O)c2ccncc2)nc2ccccc2c1=O
inactive: [1] 28.6% | [2] 26.5% | [3] 4.65% | [4] -30.1% | [5] 35% | [6] 38.4%

O=C(NC1c2ccccc2Oc2ccccc21)OCCI
inactive: [1] 36.1% | [2] 6.05% | [3] 37.6% | [4] 13.3% | [5] -14% | [6] 19.8%

CSc1nc(SC)c2ncn(C3CC(Oc4ccc(C)cc4)C(COc4ccc(C)cc4)O3)c2n1 (stereo not given)
inactive: [1] 15.8% | [2] -5.75% | [3] 17.1% | [4] 10.3% | [5] 8.45% | [6] -18.2%

Cc1ccccc1Cc1nccc2c1[nH]c1ccccc12
inactive: [1] -3% and -0.7% | [2] -11.5% and -15.1% | [3] -9.05% | [4] -29.5% | [5] -8.45% | [6] -16.9% and 50.1%

CCCCCCC(=O)C/C(CCC(=O)N(Cc1ccccc1)Cc1ccccc1)=N\Nc1ccc([N+](=O)[O-])cc1[N+](=O)[O-]
inactive: [1] 12.8% | [2] 16.1% | [3] -13.3% | [4] 27.4% | [5] -11.4% | [6] -20.5%

COC1CCC(=O)N1CN(C(C)=O)c1ccc(C)cc1 (stereo not given)
inactive: [1] 10.4% | [2] 9.1% | [3] -25.2% | [4] 28.4% | [5] 3.75% | [6] -28.1%

O=C(/C=C/c1ccc(OCc2ccccc2)cc1)c1cccc([N+](=O)[O-])c1
inactive: [1] 4.7% | [2] 6.35% | [3] -5.85% | [4] 9.15% | [5] -0.05% | [6] 12.2%

CCOC(=O)CNC(=O)SCc1ccccc1
inactive: [1] -12.4% | [2] -6.2% | [3] -5.95% | [4] -8.1% | [5] -11.3% | [6] 1.45%

O=c1oc(=O)c2cc3c(=O)oc(=O)c3cc12
inactive: [1] -21.4% | [2] 11.1% | [3] -6.75% | [4] -28% | [5] 7.1% | [6] -5.6%

Cc1[nH]c2c(ccc3c2ccc2c(=O)c(C)c(C)[nH]c23)c(=O)c1C
inactive: [1] -2.05% | [2] -7.45% | [3] -4.35% | [4] -29% | [5] -0.3% | [6] 2.3%

CC(C)(C)C(=O)OCC1CCC(n2cnc3c(=O)[nH]c(N)nc32)O1 (stereo not given)
inactive: [1] 34.3% | [2] 2.3% | [3] -3.65% | [4] 3.05% | [5] -2.25% | [6] 25.7%

CCOc1cc(OCC)c2c(c1)C(=O)OC2=O
inactive: [1] 4.15% | [2] -3.8% | [3] 10% | [4] 4.05% | [5] -34.4% | [6] -10.2%

OC1(c2nccc3ccccc23)CCN(CCc2ccccc2)CC1
inactive: [1] 46.5% | [2] 33.4% | [3] 55.8% | [4] 40.5% | [5] 17.9% | [6] 34.8%

Cc1ccc(Cl)c(NC(=O)Nc2ccccc2Cl)c1
inactive: [1] -3.7% | [2] 3.65% | [3] -7.2% | [4] -15.2% | [5] -2.5% | [6] 20.4%

CCOC(OCC)C1(C)CC=CCC1 (stereo not given)
inactive: [1] 20.4% | [2] 11.3% | [3] 5.05% | [4] -3.4% | [5] 3.15% | [6] 6.4%

Clc1ccc2[nH]c3c(c2c1)CCCC3
inactive: [1] 10.7% | [2] 0.45% | [3] 28.4% | [4] 1.6% | [5] 2.55% | [6] 28.8%

COc1ccc(/C=N\NC(=O)c2cnccn2)cc1
inactive: [1] 9.15% | [2] 10.8% | [3] 5.35% | [4] 1.4% | [5] 15.7% | [6] 11.1%

CCOC(=O)CN(c1c(C)cc([N+](=O)[O-])c2ccccc12)S(=O)(=O)c1ccccc1
inactive: [1] 50.1% | [2] 13.8% | [3] 33.8% | [4] 6.65% | [5] 16.9% | [6] 12.2%

O=C1/C(=C\C=C\c2ccccc2)CCCC/C1=C\C=C\c1ccccc1
inactive: [1] 11.3% | [2] -0.35% | [3] -0.95% | [4] 5.95% | [5] -1.4% | [6] 8.35%

COc1cc(C(O)C2C(=O)OCC2C2(c3ccc4c(c3)OCO4)SCCCS2)cc(OC)c1OC (stereo not given)
inactive: [1] 36.1% and -8.8% | [2] -2.8% and -8.95% | [3] 35.4% and -21.5% | [4] 7.2% and 1.7% | [5] 10.1% and -2.95% | [6] 1.45% and 17.2%

OC/C(Br)=C(\Br)CO
inactive: [1] -34.3% | [2] -54.4% | [3] -39.6% | [4] -9.25% | [5] -28.6% | [6] -35.5%

CC(=O)CSc1c(-c2ccccc2)c(=O)n(-c2ccccc2)c(=S)n1-c1ccccc1
inactive: [1] -3.8% | [2] -10.1% | [3] -13.2% | [4] -2.3% | [5] -8.5% | [6] 3.85%

CCOC(=O)C(C)(c1[nH]c2ccccc2c1C)c1[nH]c2ccccc2c1C
inactive: [1] -0.55% | [2] -6.2% | [3] -14.2% | [4] -1.4% | [5] -14.6% | [6] -5.7%
